The whole screen tested about 5,500 compounds, of which about 2,000 (36%) were called active. Another 18% or so got no clear call; they are omitted. Cut-off read from the data, not from the text of the source: active = normalized growth mostly below about 0.91 (no sharp cut-off); inconclusive = no clear call, values can overlap the other calls; inactive = mostly above about 0.92. The list shows a part of the results.
Assay: chemical genetic growth profiling, strain panel (AID 1159580);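 note: tested at 20 µM; growth read once vehicle control cultures reached saturation at 30 °C; 1 = growth at the plate median or of vehicle wells; lower values mean less growth of the strain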
Conditions: S. cerevisiae deletion strains, growth OD

Measured: normalized growth

CN(C)CC[C@@H](c1ccc(Br)cc1)c1ccccn1
inactive: locus YAL040C, strain CLN3, stronger effect = lower value 1.05 | locus YCL061C, strain MRC1 (second series), stronger effect = lower value 0.993 | locus YDR363W, strain ESC2, stronger effect = lower value 0.97 | locus YER002W, strain NOP16, stronger effect = lower value 0.99 | locus YGR078C, strain PAC10, stronger effect = lower value 0.991 | locus YMR307W, strain GAS1, stronger effect = lower value 1.01 | locus YNL128W, strain TEP1, stronger effect = lower value 0.984 | locus YNL175C, strain NOP13, stronger effect = lower value 0.988 | locus YNL197C, strain WHI3, stronger effect = lower value 0.928 | locus YNL224C, strain SQS1, stronger effect = lower value 0.985 | locus YNL322C, strain KRE1, stronger effect = lower value 0.983 | locus YOR083W, strain WHI5 (second series), stronger effect = lower value 0.912 | locus YPL055C, strain LGE1, stronger effect = lower value 1

CCN(CC)CCOCCOC(=O)C(CC)(CC)c1ccccc1
inactive: locus YHR030C, strain SLT2, stronger effect = lower value 0.99 | locus YHR079C, strain IRE1, stronger effect = lower value 1.01 | locus YJL095W, strain BCK1, stronger effect = lower value 0.988 | locus YJR066W, strain TOR1, stronger effect = lower value 0.902 | locus YLR113W, strain HOG1, stronger effect = lower value 1.03 | locus YNL183C, strain NPR1, stronger effect = lower value 0.908 | locus YOR231W, strain MKK1, stronger effect = lower value 0.993 | locus YPL256C, strain CLN2, stronger effect = lower value 0.972
